± gives the standard deviation.
Assays:
Details in all cases: modulator concentration 10 µM
[1] = test system: RAW-Dual (murine macrophage reporter line); assay: NF-kB reporter (SEAP) activity fold change vs agonist alone; higher = enhanced NF-kB activity
Outline: (§1)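 RAW-Dual murine macrophage reporter cells were seeded at 50 000 per well in 384-well plates and pre-incubated 1 hour at 37 °C with compound pin-transferred to 10 μM final. After 1 hour, a PRR agonist was added and cells incubated overnight. Supernatant NF-κB (SEAP, QUANTI-Blue, 620 nm absorbance) and IRF (Lucia luciferase, QUANTI-Luc, luminescence) signals were divided by the mean agonist-only control on the same plate to give fold change. Two replicate plates were averaged, with errors by propagation.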

[2] = test system: RAW-Dual (murine macrophage reporter line); assay: IRF reporter (Lucia luciferase) activity fold change vs agonist alone; higher = enhanced IRF activity
Outline: as §1

[3] = test system: RAW-Dual (murine macrophage reporter line); assay: viability score (confluency relative to resting cells, overnight) (fraction); higher = more viable, active = viable (0.7 or more)
Outline: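 Confluency was the readout: RAW-Dual macrophages were imaged with IncuCyte after an overnight exposure to compound at 10 μM final. IncuCyte software produced two masks over all imaged wells. The viability score expresses confluency against resting cells, and both masks had to exceed 70% of resting cells for a compound to meet the cutoff.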

[4] = agonist: CpG ODN 1826 0.5 ug/mL

Row | SMILES | NF-kB reporter [1, 4] | NF-kB reporter ([1]; agonist: LPS 0.1 ug/mL) | NF-kB reporter ([1]; agonist: MPLA […]) | IRF reporter ([2]; agonist: 3'3'-cGAMP 10 ug/mL) | IRF reporter ([2]; agonist: LPS 0.1 ug/mL) | IRF reporter ([2]; agonist: MPLA […]) | viability score [3]
1 | O=C(Cn1cnc(-c2ccc(F)cc2)cc1=O)N1CCOCC1 | 0.891 ± 0.06 | 1.07 ± 0.13 | 1.18 ± 0.075 | 1.04 ± 0.047 | 1.3 ± 0.27 | 1.44 ± 0.45 | 0.99 (active)
2 | CCOC(=O)C(C)N(c1ccc(OC)cc1)S(C)(=O)=O (stereo unspecified) | 0.99 ± 0.056 | 0.985 ± 0.071 | 0.905 ± 0.053 | 1.07 ± 0.053 | 1.22 ± 0.083 | 1.12 ± 0.27 | 0.977 (active)
3 | Cc1ncn(CCNC(=O)Nc2ccc(OC(F)(F)F)cc2)c(=O)c1C | 1.14 ± 0.077 | 1.08 ± 0.088 | 1.01 ± 0.061 | 0.901 ± 0.035 | 1.06 ± 0.05 | 1.11 ± 0.25 | 0.998 (active)
4 | C=C1C(=O)OC2C1CCC(C)=CCCC1(C)OC21 (stereo unspecified) | 0.0586 ± 0.0046 | 0.0442 ± 0.0037 | 0.0844 ± 0.008 | 0.0346 ± 0.011 | 0.025 ± 0.0055 | 0.0274 ± 0.0061 | 0.253 (inactive)
5 | CC1(C)CC(=O)C2=C(C1)OC(N)=C(C#N)C2C1CC=CCC1 (stereo unspecified) | 1.02 ± 0.061 | 1.08 ± 0.099 | 1.11 ± 0.068 | 1.23 ± 0.041 | 1.29 ± 0.18 | 1.14 ± 0.12 | 0.9 (active)
6 | CCC(NC(C)C)C(O)c1ccc(O)c(O)c1 (stereo unspecified) [Prestw-749] | 2.04 ± 0.12 | 1.13 ± 0.092 | 1.34 ± 0.13 | 0.988 ± 0.039 | 0.96 ± 0.051 | 1.08 ± 0.25 | 0.997 (active)
7 | CC1(C)CCCC2=C1CC1C(=O)NC(=O)C1C2 (stereo unspecified) | 0.88 ± 0.079 | 0.977 ± 0.076 | 0.948 ± 0.14 | 0.953 ± 0.085 | 1.16 ± 0.2 | 1.32 ± 0.33 | 1.03 (active)
8 | Nc1ncnc2c1ncn2C1OC(COP(=O)(O)O)C(O)C1O (stereo unspecified) | 1.9 ± 0.51 | 1.3 ± 0.089 | 1.55 ± 0.11 | 1.44 ± 0.052 | 1.19 ± 0.13 | 1.19 ± 0.14 | 0.97 (active)
9 | O=C(Nc1nc2ccc(Cl)cc2s1)c1ccc(Br)s1 | 0.998 ± 0.062 | 0.927 ± 0.072 | 0.924 ± 0.025 | 0.975 ± 0.043 | 1.06 ± 0.054 | 1.09 ± 0.11 | 0.999 (active)
10 | COc1ccc(C2Nc3ccccc3-c3nnc(SCc4ccc(C)cc4)nc3O2)cc1C (stereo unspecified) | 0.964 ± 0.079 | 1.07 ± 0.086 | 0.919 ± 0.04 | 0.961 ± 0.13 | 0.992 ± 0.041 | 1.06 ± 0.15 | 1 (active)
11 | Cl.Nc1ccn([C@@H]2O[C@H](CO)[C@@H](O)[C@@H]2O)c(=O)n1 | 1.61 ± 0.12 | 1.13 ± 0.068 | 1.06 ± 0.047 | 0.87 ± 0.13 | 1.03 ± 0.1 | 0.8 ± 0.079 | 0.579 (inactive)
12 | CC(C)(C)C1(O)CC(C(F)(F)F)=NN1C(=O)c1ccc([N+](=O)[O-])cc1 (stereo unspecified) | 0.644 ± 0.056 | 0.79 ± 0.095 | 1.01 ± 0.035 | 1.38 ± 0.13 | 1.13 ± 0.14 | 1.66 ± 0.33 | 0.941 (active)
13 | COCc1cc(C)nc2sc(C(=O)c3cccc([N+](=O)[O-])c3)c(N)c12 | 0.804 ± 0.063 | 0.719 ± 0.034 | 0.78 ± 0.29 | 0.943 ± 0.043 | 1.36 ± 0.12 | 1.53 ± 0.14 | 1.01 (active)

Source: the supplement of paper PMC10646978
